This is an account of results in PubChem BioAssay AID588856 (National Center for Advancing Translational Sciences (NCATS), 2011).

The structures appear in SMILES notation. Where “and” joins values, the source holds several entries; their conditions need not be identical. Equal entries are not always repeated. Among all 410,000 compounds or so, about 3,100 (0.76%) were called active. Entries that show only a call come without a potency. Calls come from the whole dose curve; as a rule, active = well fitted cell-killing curve with a large enough effect; inactive = no such curve, though single readings can be large or run the other way. For the sample, actives were picked, then their nearest neighbours and some compounds at random. Where a structure was tested more than once in an assay, its records may differ in their call.
Potency is the fitted concentration of half-maximal effect.

This assay is described as follows: qHTS for Inhibitors of TGF-b: Cytotox Counterscreen. As to conditions: HepG2 CAGA-GFP viability, ATP luminescence, 18 h; series mostly up to 46.1 µM. A digest of the protocol: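 CellTiter-Glo luminescence gave cytotoxicity after 18 hours at 37 degrees C. The cells were HepG2 CAGA-GFP in 1% FBS DMEM, stimulated with 500 pg/mL TGF-beta after compound addition. %Activity was normalised to no-cell wells (complete cell-killing) and DMSO (no toxicity), and curves were fitted and classified.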
As to `Cc1cccc(CS(=O)(=O)c2ncc(Cl)c(C(=O)Nc3ccc(F)cc3)n2)c1`, the Potency is 10 µM (active).

Consider `COc1cccc(-c2cc3nc(NCCOc4ccccc4Cl)n(C)c(=O)c3s2)c1`, for which the Potency result is “inactive”.

For `COC(=O)CC1Oc2ccccc2-n2cc(-c3ccccc3)nc21` (stereo not given), the Potency result was “inactive”.

`O=C(CCSc1ccccc1)N1CCN(c2ccccc2F)CC1`: the Potency entry was “inactive”.

As for `COc1ccc(-c2nc3ccc(C(=O)NCc4ccc(C)cc4)cc3nc2-c2ccc(OC)cc2)cc1`, the Potency result is “inactive”.

Consider `COc1ccc(N2CCN(c3nc(-c4ccccc4F)nc4ccccc34)CC2)cc1`, for which the Potency result is “inactive”.

`Nc1ccc(/C=C/c2ccnc3ccccc23)c([N+](=O)[O-])c1`: the Potency result was “inactive”.

In the case of `CCOc1ccc(CNC(=O)C2CCCN(c3nnc(C)c4c(C)n(-c5ccccc5)nc34)C2)cc1` (stereo not given), the Potency entry was “inactive and 12.6 µM (active)”.

Regarding `CCN1CCN(c2cc(C)c3cc(NC(=O)c4cc(Cl)ccc4OC)ccc3n2)CC1`, the Potency is 11.2 µM (active).

`OCCNc1nc(Nc2ccc(Cl)c(Cl)c2)nc2ccccc12`: the Potency was 12.6 µM (active).

For the molecule `CC(C)c1ccc(S(=O)(=O)Nc2ccc(O)c(Sc3nc4ccccc4s3)c2)cc1`, the Potency entry was “inactive”.

As to `O=C(NC1CC(=O)N(c2ccc(F)cc2)C1)c1ccc(S(=O)(=O)N2CCCC2)cc1` (stereo not given), the Potency entry was “inactive”.

For `CC(C)C(=O)NC(NC(=S)NC1CCS(=O)(=O)C1)C(Cl)(Cl)Cl` (stereo not given), the Potency result was “inactive”.

As to `CCCCC(=O)N(C)c1c(CC)nc2c(OCc3ccc(Cl)cc3Cl)cccn12`, the Potency is 12.6 µM (active).

Consider `Cc1ccc(CS(=O)(=O)c2ncc(Cl)c(C(=O)Nc3nnc(C)s3)n2)cc1`, for which the Potency is 15.8 µM (active).

For the molecule `Cc1cccc(N2CCN(C(=O)c3ccc(Nc4nc5ccccc5n5nnnc45)cc3)CC2)c1C`, the Potency result was “inactive”.

In the case of `O=C(CCS(=O)(=O)c1ccccc1)N(Cc1cccnc1)c1nc2c(F)cccc2s1`, the Potency was 7.94 µM (active).

Consider `Cc1nnnn1/C(=C\c1ccccc1)C(=O)OCC(=O)N1CC2(C)CC1CC(C)(C)C2` (stereo not given), for which the Potency was 7.94 µM (active).

For the molecule `CC(C)c1nnc(NC(=O)COC(=O)/C=C/c2ccc([N+](=O)[O-])cc2)s1`, the Potency entry is “inactive”.

Turning to `COc1ccc(C(=O)Nc2ccc3nc(N4CCCCC4)cc(C)c3c2)cc1OC`, the Potency entry was “inactive”.

On to `CCN(CC)S(=O)(=O)c1ccc(NC(=O)c2cccnc2Cl)c(NC(=O)c2cccnc2Cl)c1`, for which the Potency is 12.6 µM (active).

Turning to `CCOC(=O)Nc1ccc2c(c1)N(C(=O)CCCl)c1ccccc1[S@]2=O`, the Potency was 12.6 µM (active).

`COc1cccc(CNC(=O)c2ccc3c(c2)sc2nc(-c4cccc(OC)c4)cn23)c1`: the Potency entry was “inactive”.

`CCCCCCC1(C)NC(c2ccc3c(c2)OCO3)=CC(c2ccccc2O)N1` (stereo not given): the Potency entry was “inactive”.

With `CCn1c2ccccc2c2nnc(SCC(=O)O)nc21`, the Potency result is “inactive”.

Consider `Cc1nc(SCC(=O)Nc2ccc(C(=O)O)cc2)n[nH]1`, for which the Potency entry was “inactive”.

Turning to `Cc1cccc(NC(=O)N2CCC(CN3CCc4ccccc4C3)CC2)c1C`, the Potency entry is “inactive”.

Regarding `Cc1cccc(Nc2nc(C)nc(N)c2S(=O)(=O)c2ccccc2)c1`, the Potency entry is “inactive”.

As for `O=C(C[C@H]1C/C=C\C[C@@H](NC(=O)OCC2c3ccccc3-c3ccccc32)C(=O)O[C@@H](c2ccccc2)CNC1=O)N[C@H](CO)Cc1ccccc1`, the Potency is 12.6 µM (active).

On to `Cn1c(SCC(=O)Nc2cccc(NC(=O)c3cccs3)c2)nnc1-c1ccncc1`, for which the Potency result was “inactive”.

For the molecule `Cc1ccc(C)c(S(=O)(=O)c2nnn3c2nc(N2CCOCC2)c2sccc23)c1`, the Potency entry is “inactive”.

With `O=C(O)c1ccc(Nc2nc(-c3ccccc3)c3cc(Br)ccc3n2)cc1`, the Potency result was “inactive”.

Consider `COc1ccc(/C=C/c2noc(-c3ccccc3O)n2)cc1OC`, for which the Potency entry is “inactive”.

Regarding `CN(Cc1ccccc1)CC(O)COc1ccc(CNCc2cc3ccccc3s2)cc1` (stereo not given), the Potency is 11.2 µM (active).

`COc1ccc(C2CC(c3cccc(OC)c3)=NN2c2ccc(S(N)(=O)=O)cc2)cc1` (stereo not given): the Potency entry is “inactive”.

Take `CSc1nc(Nc2ccc(F)cc2)cc(-c2ccccc2)n1`: the Potency result was “inactive”.

For `Cc1ccc2oc(C(=O)Nc3ccc(S(=O)(=O)N4CCCCCC4)cc3)cc(=O)c2c1`, the Potency result is “inactive”.

Regarding `CCN(CC)c1ccc(/C=C/c2c(C)cnc3ccc(C)cc23)cc1`, the Potency entry was “inactive”.

Regarding `Brc1ccc2c(c1)NC(c1cccnc1)=NC(c1ccccc1)=N2`, the Potency result is “inactive”.

With `O=C(O)C1CC=CC2CCN(C3CCCCC3)C(=O)C21` (stereo not given), the Potency entry is “inactive”.

Regarding `CC(=O)c1ccc[n+](C(C)CCC(C)[n+]2cccc(C(C)=O)c2)c1` (stereo not given), the Potency entry is “inactive”.

Take `CCCNC(=O)C(CC)n1nc(CC)n2c(cc3oc(C)cc32)c1=O` (stereo not given): the Potency entry is “inactive”.

On to `CCN(CC)S(=O)(=O)c1ccc(C)c(NC(=O)COc2ccc(Br)cc2Cl)c1`, for which the Potency result was “inactive”.

On to `CCOC(=O)c1ccc(N2C(=O)c3n[nH]c(C)c3C2c2ccc(O)c(OC)c2)cc1` (stereo not given), for which the Potency entry was “inactive”.

For the molecule `CCOC(=O)c1c(C)[nH]c(C)c1S(=O)(=O)N(C)CC(=O)N1CCN(c2ccccc2)CC1`, the Potency result is “inactive”.

With `Cc1ccc(C)c(N2CCN(Cc3nnc(-c4ccccc4)o3)CC2)c1`, the Potency entry is “inactive”.

Turning to `CC(C)NC(=O)C1CCC(Cn2c(=O)c3sccc3n(Cc3ccc(F)cc3)c2=O)CC1` (stereo not given), the Potency result is “inactive”.

Regarding `Cc1cccc(-n2ncc(C(=O)N3CCC(C)CC3)c2C2CCN(C(=O)OC(C)(C)C)CC2)c1`, the Potency entry is “inactive”.

Consider `O=C(Nc1ccccc1Cl)/C(Cl)=C(\Cl)S(=O)c1ccccc1` (stereo not given), for which the Potency is 3.55 µM (active).

With `COc1cc(-c2cc3n(C)c(C)c(CCC(=O)Nc4ccc(F)cc4)c(=O)n3n2)cc(OC)c1OC`, the Potency result was “inactive”.

For `COc1cccc(Cn2c(SCc3ccc(C(=O)N4CCC(C)CC4)cc3)nc3ccncc32)c1`, the Potency result is “inactive”.

With `Cc1ccc(N(C)C(=O)C2CCN(S(=O)(=O)c3ccc4c(c3)CCCN4C(=O)C3CCC3)CC2)cc1`, the Potency entry is “inactive”.

Turning to `COC(=O)c1ccc(Cn2c(SCC(=O)N(C)c3ccccc3)nc3ccccc32)cc1`, the Potency entry is “inactive”.

As for `O=C(/C(=C/c1cccc(Cl)c1)c1nc2ccccc2[nH]1)c1ccccc1`, the Potency was 2.82 µM (active).

As for `CCCn1c(NCc2ccc(N(CC)CC)cc2)nc2ccccc21`, the Potency entry is “inactive”.

On to `CCCCOc1ccc(Cn2c(=O)oc3ccc(C)cc32)cc1OC`, for which the Potency entry is “inactive”.

Consider `Cc1ccc(S(=O)(=O)N2CCN(c3nc(-n4cnc5ccccc54)nc4ccccc34)CC2)cc1`, for which the Potency result is “inactive”.

On to `CCN(CC(=O)Nc1c(F)cccc1F)C(=O)c1ccc(S(=O)(=O)N2CCCCC2)cc1`, for which the Potency result is “inactive”.

`CO[C@H]1O[C@@H]2O[C@@]3(C)CC[C@@H]4[C@@H](C)CC[C@@H]([C@H]1C)[C@@]24OO3`: the Potency result was “inactive”.

Regarding `OCCNc1ncnc2oc(-c3ccco3)c(-c3ccco3)c12`, the Potency entry was “inactive”.

As for `CCCCCCn1nnc2sc(-c3ccccc3)cc2c1=O`, the Potency result was “inactive”.

Consider `COc1ccc(-c2ccc(OC)c(C3C4C=CCC(C)C4C(=O)N3Cc3ccccc3)c2)cc1C` (stereo not given), for which the Potency result was “inactive”.

Take `Cc1ccc(OS(=O)Nc2cccc3nccnc23)cc1` (stereo not given): the Potency was 15.8 µM (active).

Take `COc1cc(OC)c(NC(=O)c2cnc(N3CCCC3)nc2C)cc1Cl`: the Potency entry was “inactive”.

For `O=C(CSc1nnc(-c2ccncc2)n1-c1ccccc1)Nc1ccc(Cl)c(Cl)c1`, the Potency entry is “inactive”.

Turning to `Cc1ccc(-c2cnc(C(O)c3cc(Cl)cc(Cl)c3)[nH]2)cc1` (stereo not given), the Potency entry was “inactive”.

Consider `CC(NC(=O)CCc1cn(Cc2ccccc2Cl)c2ccccc12)c1ccccc1` (stereo not given), for which the Potency result is “inactive”.

As to `CC1(C)Cc2ccccc2-c2c[nH]c(=O)n21`, the Potency result is “inactive”.

Regarding `O=C(C[n+]1ccncc1)c1ccc2c(c1)CCCC2`, the Potency result is “inactive”.

On to `COC(=O)c1scc(-c2ccccc2)c1S(=O)(=O)Nc1ccccc1`, for which the Potency result is “inactive”.

On to `COc1ccc(-c2nn(CC(=O)Nc3ccccc3F)c3c2cnc2ccc(F)cc23)cc1`, for which the Potency entry was “inactive”.

For the molecule `Cc1sc2ncn(CC(=O)N3CCN(c4ccc(F)cc4)CC3)c(=O)c2c1S(=O)(=O)N1CCN(c2ncccn2)CC1`, the Potency result was “inactive”.

On to `CCOC(=O)/C(=C\c1ccc([N+](=O)[O-])cc1)C(=O)c1cc(C(C)=O)c(Nc2ccccc2)s1`, for which the Potency was 5.01 µM (active).

Take `Nc1ccccc1N`: the Potency entry is “inactive”.

Take `O=C(NCCCN1CCN(c2cccc(Cl)c2)CC1)c1nnc(Cc2ccc(F)cc2Cl)o1`: the Potency was 11.2 µM (active).

As to `Cc1nnc(N2CCC(C(=O)Nc3ccc(F)cc3)CC2)c2nn(-c3ccc(Cl)cc3)c(C)c12`, the Potency is 11.2 µM (active).

As to `Cc1ccc(-c2cc(C(F)(F)F)c(C#N)c(SCC(=O)Nc3ccccc3)n2)cc1`, the Potency entry was “inactive”.

Consider `Cc1ccc(Oc2ccc3c(c2)C(=O)N(c2cccc4cccnc24)C3=O)cc1`, for which the Potency result is “inactive”.

As for `CN(C)Cc1cn(-c2ccccc2)nc1-c1ccccc1`, the Potency entry was “inactive”.

Regarding `CCOC(=O)c1c(NC(=O)c2ccc(S(=O)(=O)N3CCCC(C)C3)cc2)sc2c1CCN(C(C)C)C2` (stereo not given), the Potency was 10 µM (active).

As to `O=C(Oc1ccc(-c2nc(-c3ccccn3)no2)cc1)c1ccccc1`, the Potency is 5.01 µM (active).

Regarding `CCCn1c(SCC(=O)Nc2c(C)cccc2C)nnc1C(C)C`, the Potency result was “inactive”.

With `CCc1nc2ccc(C(=O)N3CCN(c4cc(Cl)ccc4C)CC3)cc2nc1CC`, the Potency entry is “inactive”.

As to `Cc1ccc(CCNC(=O)Cn2c(-c3cccs3)cc3cc(F)ccc32)cc1`, the Potency entry was “inactive”.

Regarding `O=C(Cn1cc(/C=N/NC(=O)c2cccc(C(F)(F)F)c2)c2ccccc21)Nc1ccc(F)cc1`, the Potency entry is “inactive”.

Consider `Cc1ccc(-c2nc(SCc3ccc(Br)cc3)n3[nH]c(=O)cc3n2)cc1`, for which the Potency is 5.01 µM (active).

Take `CCCCn1nc(C(=O)Nc2cccc(C(=O)NC3CC3)c2)c2ccccc2c1=O`: the Potency result is “inactive”.

As for `Cc1ccc(OCCn2c(CNc3ccccc3C)nc3ccccc32)cc1`, the Potency result is “inactive”.

`NC(=O)Nc1ccc(/C=C/c2ccnc3ccccc23)cc1`: the Potency entry was “inactive”.

In the case of `COc1ccc(CNC(=O)c2cc3c(-c4ccccc4F)nn(C)c3s2)c(OC)c1`, the Potency entry was “inactive”.
